# High-throughput results from PubChem BioAssay.
# This is a sample that favours compounds with a hit; in the whole collection about 17% have one here.
# TDP1 block – qHTS Assay for Inhibitors of Tyrosyl-DNA Phosphodiesterase (TDP1) | Tyrosyl-DNA phosphodiesterase 1 (Homo sapiens), Q9NUW8 | recombinant TDP1, AlphaScreen DNA substrate cleavage | Potency, µM (highest dose often 130 µM), inactives show top-dose activity change, negative = inhibition, usual class: inhibitors | actives 0.28% (n = 350,000) | AID 485290, 2010; note: % is set by controls: 0 for no effect and ±100 for the full control effect; nearly all actives have a fitted effect of over 40% in size
#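 Signal: AlphaScreen proximity between streptavidin donor and anti-FITC acceptor beads on intact substrate. Reaction: Tdp1 1 nM, substrate 15 nM final, 5 min RT after 15 min compound preincubation.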
# TDP1 cell noCPT – qHTS for Inhibitors of human tyrosyl-DNA phosphodiesterase 1 (TDP1): qHTS in cells in absence of CPT; Potency, µM (titrated, usually from 46.2 µM), without a hit: at the highest dose activity change, negative = growth inhibition, most hits filed as inhibitors; AID 686978, 2013; DT40 Tdp1-/- hTDP1 cells, no CPT, ATP luminescence, 48 h; actives 15% (n = 420,000); note: % is set by controls: 0 for no effect and ±100 for the full control effect; nearly all actives have a fitted effect of over 55% in size
#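 Chicken DT40 Tdp1-/- cells complemented with human TDP1, screened without camptothecin (DMSO vehicle only), 400 cells/well. Compounds pin-transferred, cells incubated at 37 °C for at least 48 hr. Growth read as ATP-dependent luminescence (CellTiter-Glo, 30 min at RT).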
# ClpP mod – qHTS Assay for Activators of ClpP | ATP-dependent Clp protease proteolytic subunit (Bacillus subtilis (strain 168)), P80244 | purified B. subtilis ClpP, FRET peptide cleavage, 20 min | Potency, µM (highest dose often 57.5 µM), without a hit: at the top dose activity change, negative = active | actives 1.9% (n = 340,000) | AID 651965, 2013; active = well fitted falling curve with a large enough effect; inconclusive = small, poorly fitted or top-dose-only effect; inactive = no such curve, though single readings can be large or run the other way; note: the source files actives as falling curves though it sought activators and does not explain the sign; nearly all actives have a fitted effect of over 65% in size
# Target sequence (P80244 whole entry, looked up): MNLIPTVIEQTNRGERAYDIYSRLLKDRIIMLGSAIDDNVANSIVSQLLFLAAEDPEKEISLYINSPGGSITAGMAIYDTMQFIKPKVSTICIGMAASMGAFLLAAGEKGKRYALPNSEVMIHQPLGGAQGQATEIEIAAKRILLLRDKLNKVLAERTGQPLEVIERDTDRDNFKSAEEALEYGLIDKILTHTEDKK
#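 FRET quenching reversal measured ClpP activation: 10 microg/mL B. subtilis ClpP at pH 8 with the FRET-FV decapeptide, read at 430 nm after 320 nm excitation. The 20-min minus 0-min signal was scaled between DMSO/no-enzyme wells and ADEP (5.8 microM final).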
# DT40 TDP1 CPT – qHTS for Inhibitors of human tyrosyl-DNA phosphodiesterase 1 (TDP1): qHTS in cells in presence of CPT; chicken DT40 Tdp1-/-;hTDP1 cells + 20 nM CPT, ATP luminescence, 48 h; Potency, µM (series often up to 46.2 µM), for inactives: at the top dose activity change, negative = growth inhibition, actives largely listed as inhibitors; actives 12% (n = 420,000); AID 686979, 2013; note: % is set by controls: 0 for no effect and ±100 for the full control effect; nearly all actives have a fitted effect of over 55% in size
#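 Chicken DT40 Tdp1-/- cells complemented with human TDP1, 400 cells/well, exposed to compounds plus 20 nM camptothecin for at least 48 h at 37 C; viability read as ATP content by CellTiter-Glo luminescence.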
# * marks the source's active call; other numbers are inactive results; u = inconclusive; x = no result given; [ ] = dose if it differs, or a comment. Unless noted, calls come from the whole dose curve; as a rule, active = well fitted curve in the direction sought with a large enough effect; inconclusive = small, poorly fitted or top-dose-only effect, or another doubt; inactive = no such curve, though single readings can be large; an effect the other way counts as inactive or inconclusive. Potency is the fitted concentration of half-maximal effect.
SMILES,TDP1 block,TDP1 cell noCPT,ClpP mod,DT40 TDP1 CPT
O=C(Cn1nc(-c2ccccc2)nc1-c1ccccc1)OC1CCCCC1,5%,18µM*,-4%,u
CCOc1ccc(C(=O)Nc2nnc(S(=O)(=O)Nc3ccccc3C)s2)cc1,x,-21%,-6%,-12%
CCOc1ccc(NC(=O)Cn2cc(C(=O)c3ccc(CC)cc3)c(=O)c3cc(C)ccc32)cc1,4%,-24%,0%,-12%
CC[N+]1(C)C2CCC1CC(OC(=O)[C@H]1CCC(C(=O)OC3CC4CCC(C3)[N+]4(C)CC)(c3ccccc3)c3ccccc31)C2 (some centres undefined),1%,-14%,x,-7%
O=C(NC1CCCN(Cc2ccc(Cl)cc2)C1)c1ccccc1-c1ncc[nH]1 (centres undefined),x,6%,-4%,-9%
CCCCNc1c(-c2ccc(OC)c(SC(C)CC)c2)nc2cnccn12 (centres undefined),x,26µM*,-12%,u
Cc1ccc(NC(=O)NCc2cccn2Cc2ccccc2)cc1F,5%,-8%,0%,-10%
COc1cc(OC)cc(C(=O)Nc2ccc3c(c2)N(C2CCCC2)C(=O)c2ccccc2S3)c1,-5%,u,u,-16%
CCCCC(=O)NC(=S)Nc1c(C)cc(Br)cc1C,0%,18µM*,1%,21µM*
COc1cc(CCC(=O)Nc2ccc(Cl)c(C(F)(F)F)c2)cc(OC)c1OC,1%,8.2µM*,1%,18µM*
CCCC1CC(C)(c2csc(Nc3ccc(OCC)cc3)n2)OC1=O (centres undefined),10%,15µM*,-1%,13µM*
CSc1ccc(Cn2c(C)c(C(=O)NCc3ccc4c(c3)OCO4)sc2=O)cc1,x,15µM*,-2%,u
CCc1ccc(Nc2n[n+](-c3ccccc3)c(-c3ccc(OCc4ccccc4)cc3)s2)cc1,x,5.2µM*,-5%,4.6µM*
Cc1ccc(CN2CC(C(=O)N3CCN(S(=O)(=O)c4cccc(F)c4)CC3)CC2=O)cc1 (centres undefined),x,-12%,u,10%
Cc1ccc(Nc2nc(=O)c3cccnc3s2)cc1,-2%,-18%,-2%,-10%
Cc1ccc(-c2nc3cccnc3s2)cc1NC(=O)Cc1ccccc1,10%,u,u,u
COc1cc(OC)c2c(c1C(CCN1CCOCC1)c1ccc(N(C)C)cc1)OC(=O)CC2c1ccc(N(C)C)cc1 (centres undefined),27%,u,-6%,16µM*
CCOc1ccccc1NC(=O)c1ccc(F)c(S(=O)(=O)N2CCC3(CC2)OCCO3)c1,2%,-23%,-2%,-17%
CC1(C(=O)NS(=O)(=O)C2CC2)CCCN(C(=O)c2ccccc2)C1 (centres undefined),x,2.1µM*,-1%,5.2µM*
Cc1ccccc1NC1=C(Cl)C(=O)OC1OC(=O)c1ccco1 (centres undefined),6%,23µM*,0%,26µM*
COCCN1CCN(C(=O)C2CCC(=O)N(CCc3cccc(F)c3)C2)CC1 (centres undefined),3%,0%,3%,3%
COc1cc(/C(C#N)=C/c2cccc3ccccc23)c([N+](=O)[O-])cc1OC,8%,-25%,-3%,u
COc1cc(Cl)c(C)cc1NC(=O)CCc1c(C)nc2cc(-c3cccc(F)c3)nn2c1C,0%,6%,u,2%
O=C(O)c1ccc(NC(=O)c2ccccc2NC(=O)c2cccc(F)c2)cc1,x,4%,-9%,25%
CO[C@H]1COC(=O)[C@H](C)COC(=O)[C@H](C)NC(=O)C/C=C\[C@H]1C,4%[21 µM],x,x,x
SMILES,TDP1 block,TDP1 cell noCPT,ClpP mod,DT40 TDP1 CPT
O=c1c2sccc2n(Cc2cccc(F)c2)c(=O)n1-c1ccc(F)cc1,0%,18µM*,-3%,15µM*
Cc1cccc(N2CCN(C(=O)c3cn(CC(C)C)c(=O)c4c3c3ccccc3n4C)CC2)c1C,0%,5.2µM*,u,8.2µM*
CCN(CC)S(=O)(=O)c1ccc2c(c1)N(CC(=O)NCc1ccc(F)cc1)C(=O)CO2,3%,-17%,0%,-19%
COc1ccc(NC(=O)Cn2ncn3nc(-c4ccc(OC)cc4)cc3c2=O)cc1,-1%,-15%,x,-13%
COc1ccc(N(CC(=O)N2CCN(C)CC2)S(=O)(=O)c2ccccc2)cc1,x,9%,x,3%
CN(C)C(=O)c1ccc2c(c1)N(CC(=O)NCc1ccc(F)cc1)C(=O)C1CCCCN21 (centres undefined),8%,-26%,-2%,-23%
O=C(c1ccc(S(=O)(=O)N2CCCCCC2)cc1)N1CCC(CN2C(=O)c3cccc4cccc(c34)C2=O)CC1,6%,21µM*,28µM*,u
CN(C)C(CNC(=O)c1cc(S(=O)(=O)N(C)c2ccc(F)cc2)ccc1Cl)c1cccs1 (centres undefined),x,5.8µM*,u,5.8µM*
O=C(Nc1nnc(C2CC2)o1)c1ccc(S(=O)(=O)N2CCCCC2)cc1,4%,u,1%,u
Cc1cc(Cl)c(OCCOCCN2CCCC(C)C2)c(Br)c1 (centres undefined),0%,16µM*,-1%,29µM*
CCn1c(SCc2ccccc2)nnc1-c1nonc1NC(C)=O,4%,-23%,0%,-25%
CCCN(CCC)CCCNC(=O)Cn1ncc2c3ccccc3n(Cc3ccccc3F)c2c1=O,3%,23µM*,-18%,16µM*
CC(C)C(=O)Nc1ccc(Sc2ccc(F)cc2)cc1,-4%,16µM*,0%,16µM*
Cc1cccc(-c2nnc(C3CCN(S(=O)(=O)c4cccc(Cl)c4)CC3)o2)c1,9%,2.9µM*,-2%,3.7µM*
Cc1ccc(C2CC(=O)N(Cc3ccccc3)c3c2c(C)nn3-c2nc(C)cc(C)n2)cc1 (centres undefined),4%,u,1%,u
COc1ccc(C(=O)Nc2nc3ccccc3s2)c(OC)c1,1%,21µM*,x,u
Cc1cccc(CSc2nc3ccccc3c(=O)n2C)c1,x,18µM*,-2%,u
COC1C(O)C(CO)OC1n1cnc2c(NC3CCCCC3)ncnc21 (centres undefined),8%,x,x,x
Cc1cnc(SCc2ccc(Cl)cc2Cl)[nH]c1=O,x,21µM*,1%,u
CCOC(=O)C1(Cc2ccc(Cl)cc2)CCN(Cc2nccn2CC)CC1,x,u,x,21µM*
COc1cccc(C2=NNC(=NCc3ccccc3)SC2)c1,8%,u,-4%,u
COc1cccc(CNC(C)(C)CO)c1OCc1ccc(Cl)cc1,-3%,u,x,-20%
CCc1ccc2oc(C(=O)N(Cc3ccc(N(C)C)cc3)Cc3ccco3)c(C)c2c1,15%,16µM*,u,0.73µM*
CC(C)(C)OC(=O)NCCCCCO,22%,8%,-1%,-4%
O=c1c(O)c(-c2ccccc2)oc2cc(O)cc(O)c12,2%,30µM*,4%,u
